This is an account of results in PubChem BioAssay AID504332 (National Center for Advancing Translational Sciences (NCATS), 2011).

Where “and” joins values, the source holds several entries; their conditions need not be identical. Equal values may be shown once. Out of some 350,000 compounds screened, about 31,000 (8.9%) were called active. Not shown: some 15% with an inconclusive outcome. Calls follow the shape of the dose curve; as a rule, active = well fitted inhibition curve with a large enough effect; inconclusive = small, poorly fitted or top-dose-only effect; inactive = no such curve, though single readings can be large or run the other way. The list comes from a sample in which actives are over-represented; it also holds similar structures and randomly drawn compounds. Where a call stands in place of a potency, no number is given. The source holds several records for some structures; these can differ, active in one and inactive in another.
Potency is read from the fitted curve at half-maximal effect.

Histone-lysine N-methyltransferase EHMT2 (Homo sapiens), sequence (Q96KQ7 913-1193 limits assumed): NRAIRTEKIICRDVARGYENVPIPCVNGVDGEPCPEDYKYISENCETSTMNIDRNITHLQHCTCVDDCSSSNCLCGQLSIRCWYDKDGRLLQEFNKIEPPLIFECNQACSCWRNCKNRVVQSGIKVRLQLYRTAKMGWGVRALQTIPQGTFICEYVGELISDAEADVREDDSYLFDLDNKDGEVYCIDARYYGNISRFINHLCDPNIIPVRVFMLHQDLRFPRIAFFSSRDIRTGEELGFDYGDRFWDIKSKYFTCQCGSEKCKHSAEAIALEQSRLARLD

This assay concerns the target Histone-lysine N-methyltransferase EHMT2 (Homo sapiens) (UniProt Q96KQ7). As to the kind of experiment: qHTS Assay for Inhibitors of Histone Lysine Methyltransferase G9a. Also: nearly all actives have a fitted effect of over 75% in size. Particulars: G9a H3K9 monomethylation, AlphaScreen, 2 h; series mostly up to 59 µM. Put shortly:
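G9a (20 nM) preincubated 15 min RT with compounds, then 500 nM biotinylated H3K9 peptide and 20 uM SAM added; 2 h RT reaction. Monomethyl-H3K9 product detected by AlphaScreen with anti-H3K9me1 antibody, streptavidin donor and anti-rabbit IgG acceptor beads.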
In general terms: Quantitative high-throughput screening tests each substance at several concentrations.
Regarding `Cc1ccc2nc(SCC(=O)N3CCN(c4ccccc4)CC3)nc(=O)n2c1`, the activity, negative = inhibition was -0.43% [at 0.501 µM] (inactive).

`COc1ccccc1CNS(=O)(=O)c1ccc(C)cc1`: the Potency result was “inactive”.

For `Cc1[nH]c2ccccc2c1/C=C(/C#N)C(=O)NC(C)C`, the Potency entry is “inactive”.

`CCc1ccccc1OCC(=O)Nc1ccc2c(c1)OCCO2`: the Potency result is “inactive”.

With `CCCNC(=O)CCC(=O)N1Cc2ccccc2Oc2ncccc21`, the Potency entry is “inactive”.

Take `CC(=O)Nc1cccc(C(=O)OCC(=O)Nc2nnc(-c3ccccc3)o2)c1`: the Potency result was “inactive”.

For `O=C(Nc1nnc(S(=O)(=O)N2CCOCC2)s1)c1cccc(Br)c1`, the Potency entry was “inactive”.

As to `CCOC(=O)C1=C(COC(=O)[C@H](C)NS(=O)(=O)c2ccccc2F)NC(=O)NC1C` (stereo partly specified), the activity, negative = inhibition is 20.6% [at 2.33 µM] (inactive).

`O=C(Cn1cc(SCc2ccccc2)c2ccccc21)N1CCCCC1`: the Potency result is “inactive”.

For the compound `O=C(O)c1cc(S(=O)(=O)N(Cc2ccccc2)c2cccc(C(F)(F)F)c2)ccc1Cl`, the Potency entry is “inactive”.

Consider `Cc1cccc(-n2cnc(C(=O)NNC(=S)Nc3ccccc3)c2)n1`, for which the Potency was 28.2 µM (active).

Consider `COC(=O)C1(C)NC(c2ccc(F)cc2)C2C(=O)N(c3ccccc3)C(=O)C21` (stereo unspecified), for which the Potency entry is “inactive”.

As for `COc1ccc(NC(=O)CSc2nc3ncccc3[nH]2)c(OC)c1`, the Potency entry was “inactive”.

`CCOC(=O)c1ccccc1N1C(=O)C2Sc3[nH]c(=O)sc3C(/C=C/c3ccccc3)C2C1=O` (stereo unspecified): the Potency was 3.16 µM (active).

Consider `O=C(C1CCC(Cn2c(=O)c3sccc3n(Cc3ccccc3F)c2=O)CC1)N1CCCCC1` (stereo unspecified), for which the Potency entry was “inactive”.

On to `CCn1c2ccc(F)cc2c2nnc(SCCN3CCOCC3)nc21`, for which the Potency is 44.7 µM (active).

Consider `Cc1cccc(OCCCC(=O)Nc2sc3c(c2C(N)=O)CCC(C)C3)c1` (stereo unspecified), for which the Potency entry was “inactive”.

As for `O=C(Nc1cc(-c2nc3ccccc3o2)ccc1Cl)c1cc([N+](=O)[O-])ccc1N1CCOCC1`, the Potency result was “inactive”.

Regarding `O=c1[nH]c(=O)n(Cc2ccco2)c2c1C(C(F)(F)F)(C(F)(F)F)N=C(c1ccco1)N2`, the Potency was 50.1 µM (active).

Take `CCOC(=O)c1cccc(NC(=O)C2CCN(c3ncnc4c3nc3n4CCCCC3)CC2)c1`: the Potency entry is “inactive”.

On to `COCCn1c(CCC(=O)Nc2cc(C)ccc2C)nc2cccnc21`, for which the Potency result is “inactive”.

As for `O=S(=O)([N-]c1nc2ccccc2nc1-[n+]1ccc(Cc2ccccc2)cc1)c1ccc(Br)s1`, the Potency is 11.2 µM (active).

For `COc1ccc(CNC(=O)CS(=O)Cc2nc(-c3cccc(C)c3)oc2C)cc1` (stereo unspecified), the Potency result was “inactive”.

For `COc1ccc(S(=O)(=O)N2CCC(C(=O)NCCC(=O)NCc3cccc(OC)c3)CC2)cc1`, the Potency result is “inactive”.

Regarding `Cc1ccc(OCCSc2nc3ccc(NC(=O)COc4ccc(C)cc4)cc3s2)cc1`, the Potency entry was “inactive”.

In the case of `COc1ccc(C2CC(=O)Oc3ccc(C(C)(C)C)cc32)cc1` (stereo unspecified), the Potency result is “inactive and 44.7 µM (active)”.

For `CN(C)C(=O)c1nc2ccc(Cl)cn2c1CN1CCN(c2ncccn2)CC1`, the Potency entry was “inactive”.

As for `CC(C)OC(=O)c1c(NC(=O)c2ccco2)sc2c1CCCC2`, the Potency result was “inactive”.

Take `O=C(NCCCO)c1nn(-c2ccc(Cl)cc2)nc1CO`: the Potency entry was “inactive”.

With `CC(C)CC(=O)NCC(c1ccc2c(c1)OCO2)N1CCN(c2ccc(F)cc2)CC1` (stereo unspecified), the Potency result is “inactive”.

For the compound `CC1CCc2c(sc3nc4n(c(=O)c23)CCS4)C1` (stereo unspecified), the Potency is 50.1 µM (active).

For `O=S(=O)(NC(=S)Nc1ccccc1)c1ccc(F)cc1`, the Potency is 1.58 µM (active).

As for `O=C(CN1CCCCC1)NC(=O)Nc1ccccc1F`, the Potency entry was “inactive”.

For `CNc1ccc([N+](=O)[O-])cc1C(=O)O`, the activity, negative = inhibition is -8.97% [at 102 µM] (inactive).

For `Cc1ccc2nc(N3CCN(c4cccc(Cl)c4)CC3)c3nnnn3c2c1`, the Potency result is “inactive”.

With `CCOc1cccc(CC(=O)N2CCc3c([nH]c4ccccc34)C2c2ccc(F)cc2)c1OCC` (stereo unspecified), the Potency entry is “inactive”.

Take `O=C(NCCS(=O)(=O)NCc1ccc(F)cc1)c1ccccc1`: the activity, negative = inhibition was -4.54% [at 102 µM] (inactive).

As to `Cc1ccccc1-c1nc(CS(=O)(=O)CC(=O)Nc2cc(Cl)cc(Cl)c2)c(C)o1`, the Potency entry was “inactive”.

For the compound `Cc1cccc(NC(=O)CN2C(=O)c3ccccc3C2=O)c1C`, the Potency entry is “inactive”.

As to `O=c1[nH]oc(O)c1-c1ncc(C(F)(F)F)cc1Cl`, the Potency was 44.7 µM (active).

Take `O=C(c1cccc([N+](=O)[O-])c1)N1CCN(C(=O)c2ccco2)CC1`: the Potency entry was “inactive”.

As to `O=C(c1ccc(Cl)s1)N(Cc1nnc(-c2ccccc2Cl)o1)C1CC1`, the activity, negative = inhibition was 9.15% [at 12.7 µM] (inactive).

On to `CN(C)N=Nc1ccc2nc[nH]c2c1`, for which the Potency is 1.78 µM (active).

On to `Cc1cccc(NC(=S)Nc2ccc(Br)cc2)c1`, for which the Potency result was “inactive”.

With `CCCCc1nc2cc(C(=O)NCCc3cnn(C)c3)ccc2o1`, the Potency result was “inactive”.

In the case of `Cc1ccc(NC(=O)c2cc(S(=O)(=O)NCCC3=CCCCC3)ccc2F)cc1C`, the Potency entry was “inactive”.

Turning to `COc1ccc(OCCCn2c(C3CC(=O)N(c4ccc(F)cc4)C3)nc3ccccc32)cc1` (stereo unspecified), the Potency entry was “inactive”.

Regarding `CN(C)C(=O)N=NC(=O)N(C)C`, the Potency is 2.24 µM (active).

On to `COc1ccc(/C=C/c2nc(C#N)c(NCc3ccc(F)cc3)o2)cc1OC`, for which the Potency result was “inactive”.

On to `CCn1c(-c2ccncc2)n[nH]c1=S`, for which the Potency entry was “inactive”.

Take `O=C1c2ccccc2C(=O)N1CCC(c1ccccc1)c1ccco1` (stereo unspecified): the Potency result is “inactive”.

Regarding `O=C(CCS(=O)(=O)c1ccc2c(c1)NC(=O)CO2)Nc1cccc(C(F)(F)F)c1`, the Potency entry was “inactive”.

As for `CS(=O)(=O)c1ccc(-c2nnn(CC(=O)Nc3ccc4c(c3)OCCO4)n2)cc1`, the Potency result was “inactive”.

As for `Oc1cc(O)c2c(c1)OC(c1ccc(O)c(O)c1)C(O)C2` (stereo unspecified), the Potency was 2.51 µM (active).

For the compound `O=C(Nc1nnc(C2=COCCO2)o1)c1ccc([N+](=O)[O-])s1`, the Potency was 44.7 µM (active).

On to `Cc1ccccc1CSc1nc2c([nH]c3ccccc32)c(=O)n1C`, for which the Potency entry is “inactive”.

With `CSc1ccc(Cl)c(C(=O)OCC(=O)N2CCNC2=O)c1`, the activity, negative = inhibition is 11.9% [at 12.7 µM] (inactive).

Take `COc1ccc(Cc2nnc(SCC(=O)Nc3ccc(C)c(Cl)c3)[nH]c2=O)cc1`: the Potency entry is “inactive”.

Turning to `Cc1ccc(NC2(C#N)C(=O)Nc3ccccc32)cc1` (stereo unspecified), the activity, negative = inhibition was -25.6% [at 2.33 µM] (inactive).

With `CCc1ccc(NC(=O)N2CCc3ccccc3C2)cc1`, the activity, negative = inhibition was 36.1% [at 102 µM] (inactive).

Turning to `O=C(Cn1nc([N+](=O)[O-])nc1Br)NC1CCCCC1`, the Potency result was “inactive”.

`O=C(Nc1cccc(NC(=O)N2CCN(c3ccccc3)CC2)c1)N1CCN(c2ccccc2)CC1`: the Potency result is “inactive”.

`O=C(NCc1ccc2c(c1)OCO2)c1ccc(Cl)s1`: the Potency result was “inactive”.

Take `CCN1CCN(c2nc(Nc3cc(OC)ccc3OC)nc(Nc3cc(OC)ccc3OC)n2)CC1`: the Potency result is “inactive”.

With `CCN(CC)S(=O)(=O)c1ccc2c(c1)N(CC(=O)NCC(C)c1ccccc1)C(=O)CO2` (stereo unspecified), the Potency entry is “inactive”.

Turning to `O=C(CC1C(=O)NCCN1CC(c1ccccc1)c1ccccc1)NCCc1cn[nH]c1` (stereo unspecified), the Potency is 44.7 µM (active).

With `CCC(=O)c1ccc(OCC(O)CN2CC(C)OC(C)C2)cc1` (stereo unspecified), the Potency was 14.1 µM (active).

For the compound `COc1cc(C(=O)N/C(=C\c2cn(C)c3ccccc23)C(=O)N2CCOCC2)cc(OC)c1OC`, the Potency result is “inactive”.

`Cc1nonc1C1CCCN1C(=O)c1cc(COc2cccc(C(F)(F)F)c2)on1` (stereo unspecified): the Potency entry is “inactive”.

On to `O=C(CN1CCN(C(=O)c2cccc(F)c2)CC1)Nc1ccccc1F`, for which the Potency is 56.2 µM (active).

`O=C(NCc1cccc(Cl)c1)C1=CC=CN2CCS(=O)(=O)N=C12`: the activity, negative = inhibition was -59.1% [at 12.7 µM] (inactive).

Take `N#Cc1ccccc1Cn1cnc2nc3c(cc2c1=O)CCCC3`: the Potency entry was “inactive”.

Turning to `CCc1nnc(NC(=O)Cc2cccs2)s1`, the Potency entry is “inactive”.

Turning to `Cc1ccccc1NC(=O)Cn1c(=O)n(CCc2ccccc2)c(=O)c2ccccc21`, the Potency entry was “inactive”.

On to `COc1ccc(NC(=O)CSc2nnc(C3CC3)n2C)cc1S(=O)(=O)N1CCCCC1`, for which the Potency result was “inactive”.

As for `COc1cc(C(=O)N2CCOCC2)cc(OC)c1OC`, the Potency result is “inactive”.

`CC(NC(=O)c1ccccc1SCC(=O)N1CCCC1)c1ccccc1` (stereo unspecified): the Potency result is “inactive”.

Regarding `Cc1cc(C)cc(NC(c2nnc(-c3cccc(F)c3)o2)c2ccc(F)cc2Cl)c1` (stereo unspecified), the Potency entry was “inactive”.

For `O=C(C[n+]1cc(Br)cc2ccccc21)c1ccc(F)cc1`, the Potency is 50.1 µM (active).

On to `O=C(c1cccc(Cl)c1)N1CCN(CCc2ccncc2)CC1`, for which the Potency result is “inactive”.

Take `CC12CCC(=O)N1C(C(=O)NCCN1C(=O)S/C(=C\c3ccccc3F)C1=O)CS2` (stereo unspecified): the activity, negative = inhibition was -5.94% [at 12.7 µM] (inactive).

`CC(=O)Nc1cccc(-c2csc(Nc3cccc(C)n3)n2)c1`: the activity, negative = inhibition is -3.54% [at 0.0925 µM] (inactive).

As to `Cc1cc([N+](=O)[O-])c(N2CCC[C@@H]2C(=O)O)c([N+](=O)[O-])c1`, the Potency entry is “inactive”.

With `COc1ccc(-c2nnc(SCC(=O)c3cccs3)o2)c(OC)c1`, the activity, negative = inhibition is -1.85% [at 102 µM] (inactive).

For the compound `Cc1cc(-c2ccc(C)c(S(=O)(=O)N3c4ccccc4CC3C)c2)on1` (stereo unspecified), the Potency entry was “inactive”.

With `COC(=O)C1=C(C)Nc2ncnn2C1c1ccco1` (stereo unspecified), the activity, negative = inhibition was 3.2% [at 12.7 µM] (inactive).

In the case of `CCOC(=O)c1ccccc1NC(=O)CCc1c(C)nc2c(c1C)c(=O)n(C)c(=O)n2C`, the Potency result is “inactive”.

Regarding `Cc1c(Cl)cccc1NC(=O)N1CCN(C(=O)c2nsc3ccccc23)CC1`, the Potency entry is “inactive”.

Take `CCOC(=O)[C@H]1[C@H]2COc3cc(OC)ccc3[C@@H]2N2C(=O)N(c3ccc(Br)cc3)C(=O)[C@@]12C`: the Potency entry is “inactive”.

On to `Cc1ccc(NS(=O)(=O)c2cccs2)cc1S(=O)(=O)N1CCCCCC1`, for which the Potency entry is “inactive”.

Turning to `COC(=O)c1cc(S(=O)(=O)NCC2CCN(Cc3ccc(Cl)cc3)CC2)cn1C`, the Potency entry was “inactive”.

In the case of `Cc1ccc(NC(=O)CSc2nc3c([nH]c4ccccc43)c(=O)n2-c2ccccc2)c(C)c1`, the Potency result is “inactive”.

In the case of `O=C(Nc1cccc(F)c1)NC1CCCc2ccccc21` (stereo unspecified), the Potency entry was “inactive”.

Regarding `Cn1cccc1C(=O)N1CCc2ccccc2C1`, the Potency was 2 µM (active).

On to `CSc1ncc(C(=O)NCc2ccccc2Cl)c(C(F)(F)F)n1`, for which the Potency result is “inactive”.

With `CSCCC(NC(=O)c1ccco1)C(=O)NCCc1ccc(F)cc1` (stereo unspecified), the activity, negative = inhibition was 40.1% [at 12.7 µM] (inactive).
